From paper PMC6792352, “Limited Chemical Structural Diversity Found to Modulate Thyroid Hormone Receptor in the Tox21 Chemical Library” (Environmental Health Perspectives, 2019) come the findings set out here.

Structures can show the parent of a compound that is named as a salt. Bounds are passed on as bounds.

In this assay the test system is thyroid hormone receptor (endogenous TRα and TRβ). Also on record: species or system GH3-TRE-Luc (rat pituitary); GH3-TRE-Luc luciferase reporter, antagonist mode against 1 nM T3, loss of signal, qHTS. The following applies: read-out: Average AC50 (uM) GH3-TRE-Antag, antagonist mode, 1 nM T3, no GH3 cytotoxicity hit.
`C=C/C(C)=C/C/C=C(\C)CCC=C(C)C` [alpha-Farnesene]: the AC50 (as a rule, the concentration at which the activity in the assay is half-maximal) was 44.9 µM.
As for `CCCCC(CC)COC(=O)/C=C/c1ccc(OC)cc1` (stereo not drawn) [2-Ethylhexyl trans-4-methoxycinnamate], the figure is more than 90 µM.
Consider `C[C@@H]1C[C@H]2[C@@H]3C[C@H](F)C4=CC(=O)C=C[C@]4(C)[C@@]3(F)[C@@H](O)C[C@]2(C)[C@@]1(O)C(=O)COC(=O)C(C)(C)C` [Flumethasone pivalate], for which the concentration at half-maximal activity (AC50) came out at 26.2 µM.
The same measure for `O=C(CCCN1CCC(O)(c2ccc(Br)cc2)CC1)c1ccc(F)cc1` [Bromperidol]: 12.9 µM; for `CCCC(=O)O[C@]1(C(=O)CCl)[C@@H](C)C[C@H]2[C@@H]3CCC4=CC(=O)C=C[C@]4(C)[C@@]3(F)C(=O)C[C@@]21C` [Clobetasone butyrate]: 32.9 µM.
The same measure for `O=C(N[C@H]1N=C(c2ccccc2F)c2cccc3c2N(CC3)C1=O)c1cc2ccccc2[nH]1` [Pranazepide]: 12.1 µM.
The same measure for `CCN(CCCCOC(=O)c1ccc(OC)c(OC)c1)C(C)Cc1ccc(OC)cc1` (stereo not drawn) [Mebeverine hydrochloride]: 13.7 µM; for `COC1=CC(=O)O[C@@H](/C=C/c2ccc3c(c2)OCO3)C1` [Methysticin]: 0.0476 µM; for `Cc1cc(C(C)(C)C)cc(C)c1CC1=NCCN1` [Xylometazoline hydrochloride]: 11 µM.
Turning to `C[C@H](CN1CCCC1)C(=O)c1ccc(C(F)(F)F)cc1` [Lanperisone hydrochloride], the AC50 amounted to 31.4 µM.
As for `NC(=O)Nc1ccc(Cl)c(Cl)c1` [3,4-Dichlorophenylurea], the figure is 52.4 µM.
The same measure for `CC1(C)CC/C(=C\c2ccc(Cl)cc2)C1(O)Cn1cncn1` (stereo not drawn) [Triticonazole]: more than 90 µM.
